The results in this text go back to PubChem BioAssay (NCATS).

Unmarked numbers belong to inactive results. Calls come from the whole dose curve; as a rule, active = well fitted curve in the direction sought with a large enough effect; inconclusive = small, poorly fitted or top-dose-only effect, or another doubt; inactive = no such curve, though single readings can be large or run the other way.

Sequence of Alpha-galactosidase (Coffea arabica) (Q42656 whole entry, looked up): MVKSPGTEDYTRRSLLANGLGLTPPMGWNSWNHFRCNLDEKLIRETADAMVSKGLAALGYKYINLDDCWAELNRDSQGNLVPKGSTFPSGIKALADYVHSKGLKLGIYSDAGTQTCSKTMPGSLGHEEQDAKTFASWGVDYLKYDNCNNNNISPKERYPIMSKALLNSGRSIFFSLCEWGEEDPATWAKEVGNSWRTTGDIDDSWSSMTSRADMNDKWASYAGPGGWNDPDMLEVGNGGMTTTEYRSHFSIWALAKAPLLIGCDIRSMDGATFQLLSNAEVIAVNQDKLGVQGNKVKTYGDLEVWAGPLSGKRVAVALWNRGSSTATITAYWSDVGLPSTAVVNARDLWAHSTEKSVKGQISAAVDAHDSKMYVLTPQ

In the test the target is Alpha-galactosidase (Coffea arabica) (UniProt Q42656). The test can be described thus: Counterscreen for Glucocerebrosidase Inhibitors: qHTS Assay for Coffee Bean alpha-Galactosidase at pH 4.5 (AID 957).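 Note: plate controls were enzyme alone for no effect and no enzyme for full effect.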 Conditions: purified coffee bean alpha-galactosidase, fluorogenic substrate; series mostly up to 76.9 µM; activity change, negative = inhibition: at the top concentration. The gist of the method:
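Quantitative HTS of compounds (0.7 nM to 77 uM) against coffee bean alpha-galactosidase at pH 4.5, measuring 4-methylumbelliferone fluorescence released from 80 uM substrate.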
In general terms: Counterscreens check selectivity or assay interference.
With `COc1cc(NS(C)(=O)=O)ccc1Nc1c2ccccc2nc2ccccc12`, the “activity change, negative = inhibition” value is 7.92%.

Turning to `O=c1[nH]oc2c1CCNC2`, the “activity change, negative = inhibition” value is -0.191%.

Consider `CCN(CC)C(=O)c1ccc(O)c(OC)c1`, for which the “activity change, negative = inhibition” value is 1.61%.

For the compound `CN1[C@@H]2CC[C@H]1CC(OC(c1ccccc1)c1ccccc1)C2` (some centres undefined), the “activity change, negative = inhibition” value is -4.01%.

Consider `CN1CCC[C@@H]1c1cccnc1`, for which the “activity change, negative = inhibition” value is -1.46%.

On to `O=c1[nH]cnc2[nH]ncc12`, for which the “activity change, negative = inhibition” value was 1.21%.

`COc1ccc2[nH]cc(CCNC(C)=O)c2c1`: the “activity change, negative = inhibition” value was -0.282%.

Take `CCOC(=O)c1cnc2c(cnn2CC)c1NN=C(C)C`: the “activity change, negative = inhibition” value was 1.07%.

Take `CCN1CCC[C@H]1CNC(=O)c1cc(S(N)(=O)=O)ccc1OC`: the “activity change, negative = inhibition” value was 3.26%.

For `CN=C(NC#N)NCCSCc1nc[nH]c1C`, the “activity change, negative = inhibition” value is -0.373%.

In the case of `CCN(CC)CCNC(=O)c1cc(S(C)(=O)=O)ccc1OC`, the “activity change, negative = inhibition” value was -2.69%.

As for `O=C1NCC2(CCN(CCc3ccccc3)CC2)O1`, the “activity change, negative = inhibition” value was -1.9%.

Take `CC(C)Cc1ccc(C(C)C(=O)O)cc1` (centres undefined): the “activity change, negative = inhibition” value is -4.89%.

With `CN(C)C(=O)Oc1ccc[n+](C)c1`, the “activity change, negative = inhibition” value is 2.94%.

Take `CC(=O)N1CCN(c2ccc(OC[C@H]3CO[C@](Cn4ccnc4)(c4ccc(Cl)cc4Cl)O3)cc2)CC1`: the “activity change, negative = inhibition” value was -3.01%.

Regarding `CN(C)CCOC(=O)COc1ccc(Cl)cc1`, the “activity change, negative = inhibition” value was 0.0504%.

For the compound `O=C(CCCN1CCC2(CC1)C(=O)NCN2c1ccccc1)c1ccc(F)cc1`, the “activity change, negative = inhibition” value was -1.35%.

Turning to `CC(=O)Oc1cc(C(C)C)c(OCCN(C)C)cc1C`, the “activity change, negative = inhibition” value is -0.0202%.

Take `NCCCNCCSP(=O)(O)O`: the “activity change, negative = inhibition” value was 1.99%.

With `COc1ccc2cc([C@H](C)C(=O)O)ccc2c1`, the “activity change, negative = inhibition” value is -4.89%.

Turning to `Nc1cc(=O)[nH]c(N)n1`, the “activity change, negative = inhibition” value is 0.489%.

`CCn1nc(C(=O)O)c(=O)c2cc3c(cc21)OCO3`: the “activity change, negative = inhibition” value is 0.747%.

Take `CN1CCN(CCC=C2c3ccccc3Sc3ccc(S(=O)(=O)N(C)C)cc32)CC1`: the “activity change, negative = inhibition” value was 1.52%.

Take `Clc1cccc(Cl)c1NC1=NCCN1`: the “activity change, negative = inhibition” value is 0.541%.

With `O=c1[nH]c(=O)n([C@H]2C[C@H](O)[C@@H](CO)O2)cc1Br`, the “activity change, negative = inhibition” value was -0.759%.

For `Nc1nc2ccc(OC(F)(F)F)cc2s1`, the “activity change, negative = inhibition” value was -0.736%.

With `CN1CCN(CC(=O)N2c3ccccc3C(=O)Nc3cccnc32)CC1`, the “activity change, negative = inhibition” value was -2.17%.

As to `CCN(CC)CCNC(=O)c1ccc(N)cc1`, the “activity change, negative = inhibition” value was 0.289%.

In the case of `Cc1nc2ccccn2c(=O)c1CCN1CCC(C(=O)c2ccc(F)cc2)CC1`, the “activity change, negative = inhibition” value was 2.78%.
